Several values for one entry are separate records, joined by “and”; a condition that tells them apart may be missing. Identical values can stand only once. Records with an inconclusive call do not appear. Activity calls are given as the source filed them. Calls follow the shape of the dose curve; as a rule, active = well fitted curve in either direction with a large enough effect (not every such curve was filed as active); inconclusive = small, poorly fitted or top-dose-only effect, or another doubt; inactive = flat fitted curve, though single readings scatter.
Assay: NFAT Signaling Pathway (AID 444)
Conditions: Jurkat NFAT-bla M1, carbachol, beta-lactamase ratio, 5 h; at 7.69 µM (top of the series)
From the text: NCGC Assay Overview: The nuclear factor of activated T cells (NFAT) family of transcription factors has been found primarily in most immune system cells and some other non-immune cells. NFAT plays the immunomodulatory role, primarily in T-cell activation and differentiation. NFAT target genes are also involved in the regulation of apoptosis and differentiation in non-immune cell types. The NFAT sequence was engineered to the upstream of the ?-lactamase reporter gene and transfected into Jurkat cells with co-transfection of muscarinic receptor1 [provided by Invitrogen Corp]. When an extracellular stimulus, such as carbachol, binds to the GPCR M1 receptor, it stimulates a signaling cascade that activates NFAT response element and ?-lactamase expression by phosphorylating the NFAT binding protein. This cell based ?-lactamase reporter gene assay can accurately monitor any changes occurring along the NFAT pathway, and can be used for screening small molecule inhibitor or activator upon activation by carbachol EC50 concentration. A small molecular library were screened in a titration series resulting in AC50s (can be either IC50s or EC50s).
NCGC Assay Protocol Summary: The cells were prepared in RPMI 1640 medium containing 0.1% dialyzed FBS and 25 mM HEPES at 1.6 x 10^6cell/ml. The assay was performed in 1536-well plate format as follows: 5 ul of cell preparation 23 nl of compounds 1ul of carbachol (final concentration 1 uM) Briefly centrifuge the plates and incubate at 37 °C for 5 hours 1 ul of CCF4 dye mixture Incubate the plates at RT for 1 hour Read the plate in EnVision plate reader (Ex= 405nm, and Em1=460nm and Em2=530nm). The %Activity was determined from the ratio of 460nm/530nm. Data normalization and AC50 calculations were accomplished using GeneData software.
% is scaled to controls: 0 for no effect and ±100 for the full control effect.

Row | Structure (SMILES) | activity change, negative = inhibition
1 | O=C(O)CC[C@@H](C(=O)O)N1C(=O)c2ccccc2C1=O | 15.2% (inactive)
2 | NCCSSCCN | 0.926% (inactive)

Same assay, conditions: Jurkat NFAT-bla M1, carbachol, beta-lactamase ratio, 5 h; at 38 µM (top of the series)

Row | Structure (SMILES) | activity change, negative = inhibition
3 | O=C(O)CC[C@@H](C(=O)O)N1C(=O)c2ccccc2C1=O | -1.84% (inactive)
4 | NCCSSCCN | -3.66% (inactive)

Same assay, conditions: Jurkat NFAT-bla M1, carbachol, beta-lactamase ratio, 5 h; at 38 µM (top of the series) unless noted

Row | Structure (SMILES) | activity change, negative = inhibition
5 | O=C1NC(O)=NC1(c1ccccc1)c1ccccc1 | -13.5% (inactive)
6 | O=S(=O)(c1cccc2c(I)cccc12)N1CCCNCC1 | -18.6% (inactive)
7 | c1ccc(-c2ccccn2)nc1 | -2.98% (inactive)
8 | Nc1nc(Cl)nc2c1ncn2[C@@H]1O[C@H](CO)[C@@H](O)[C@H]1O | 22.4% [at 17.2 µM] (inactive)
9 | O=C(O)Cc1ccc(-c2ccccc2)cc1 | -2.29% [at 17.2 µM] (inactive) and -12.1% [at 17.2 µM] (inactive)
10 | O=C(Nc1cccc(C(=O)Nc2ccc(S(=O)(=O)O)c3cc(S(=O)(=O)O)cc(S(=O)(=O)O)c23)c1)Nc1cccc(C(=O)Nc2ccc(S(=O)(=O)O)c3cc(S(=O)(=O)O)cc(S(=O)(=O)O)c23)c1 | 4.75% (inactive)
11 | O=C(Nc1ccccc1)c1cc([N+](=O)[O-])ccc1Cl | -5% (inactive)
12 | O=C(O)c1cc([N+](=O)[O-])ccc1NCCCc1ccccc1 | 5.3% (inactive)
13 | CN1CCc2ccccc2Cc2[nH]c3ccccc3c2CC1 | -7.31% (inactive)
14 | NCCCCC(=O)O | -1.14% (inactive)
15 | O=C(c1cc(O)c(O)c([N+](=O)[O-])c1)c1ccccc1F | 0.576% (inactive)
16 | OC[C@H]1O[C@@H](n2cnc3c(Nc4ccccc4)ncnc32)[C@H](O)[C@@H]1O | 4.47% [at 17.2 µM] (inactive)
17 | CN1CCc2cc(NC(=O)Nc3cccnc3)ccc21 | 4.73% (inactive)
18 | CC1(C)S[C@@H]2[C@H](NC(=O)[C@H](N)c3ccccc3)C(=O)N2[C@H]1C(=O)O | 3.92% [at 17.2 µM] (inactive)
19 | CC1(C)CCC=[N+]1[O-] | -6.56% (inactive)
20 | Cc1ccc(O)c(N=Nc2ccccc2)n1 | -10.8% (inactive)
21 | Cc1c(Nc2ncccc2C(=O)O)cccc1C(F)(F)F | -13.1% [at 17.2 µM] (inactive)
22 | CNCC[C@H](Oc1ccc(C(F)(F)F)cc1)c1ccccc1 | -28% (inactive) and -21.6% (inactive) and -27.9% (inactive)

Row | Structure (SMILES) | activity change, negative = inhibition
23 | Oc1ccccc1O | 1.49% (inactive)
24 | N.N.O=C(O)C1(C(=O)O)CCC1.[Pt] | 13.9% (inactive)
25 | NO | -5.23% (inactive)
26 | O=C1C(SCCO)=C(SCCO)C(=O)c2ccccc21 | -94.5% (active)
27 | NCCCS(=O)(=O)O | 29% (inactive)
28 | O=C(O)c1ccccc1Nc1cccc(C(F)(F)F)c1 | -44% [at 17.2 µM] (inactive)
29 | O=C(O)c1cc(=O)c2ccccc2[nH]1 | 13.2% (inactive)
30 | N[C@H](CCCP(=O)(O)O)C(=O)O | -6.29% (inactive)
31 | Nc1cc(-c2ccncc2)c[nH]c1=O | -1.83% [at 17.2 µM] (inactive)
32 | COC1=C(OC)C(=O)c2ccccc2C1=O | -8.88% (inactive)
33 | CN(C)C(N)=NCCC[C@H](N)C(=O)O | -0.969% (inactive)
34 | Cc1ccc(C(=O)c2ccc(CC(=O)O)n2C)cc1 | -1.3% [at 17.2 µM] (inactive)
35 | CCCCN1CCC(n2c(=O)[nH]c3ccccc32)CC1 | 4.7% (inactive)
36 | O=C(O)c1cc(=O)c2c(Cl)cc(Cl)cc2[nH]1 | 0.544% (inactive)
37 | Clc1ccc(N2CCN(Cc3c[nH]c4ncccc34)CC2)cc1 | -18.8% (inactive)
38 | COc1ccc(/C=C/C(=O)Nc2ccccc2C(=O)O)cc1OC | 22.7% [at 17.2 µM] (inactive)
39 | Cc1cc(NC(=O)Nc2ccc3c(ccn3C)c2)sn1 | 10.3% (inactive)
40 | OC[C@H]1O[C@@H](n2cnc3c(NC4CCCC4)ncnc32)[C@H](O)[C@@H]1O | 7.15% [at 17.2 µM] (inactive)

— PubChem BioAssay (NCATS)
